Drawing on the supplement of paper PMC6555819, this text covers PBM binding z-score for eight sequences.

Holding throughout (assay): PBM binding z-score (relative to random genomic background probes); higher = stronger binding; sequences stand for … in GC…GCGATTGACAGCGTAGAATGAAGG
Test [1] relates to FXR:RXRa (NR concentration 270 nM, RXRa partner concentration 90 nM). An outline of the steps: (§1)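 Antibodies against each partner of ligand-free nuclear receptor dimers (one per run) detected binding on custom Agilent 4×180K protein-binding microarrays after 1 h incubation. The double-stranded probes had 34-nt variable regions carrying direct-repeat seeds, single-nucleotide variants, half-site ablations and random human genomic background sequences. Binding z-scores, from regression-normalized fluorescence, use the random background probes as reference.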

The test system of test [2] is LXRa homodimer (NR concentration 270 nM). An outline of the steps:
as §1

Test [3] has as its system LXRb homodimer (NR concentration 270 nM). An outline of the steps:
as §1

Test [4] has as its system PPARg:RXRa (NR concentration 180 nM, RXRa partner concentration 90 nM). The gist of the method:
as §1

The test system of test [5] is PPARg:RXRa 270nM:90nM, anti-RXR (NR concentration 270 nM, RXRa partner concentration 90 nM). An outline of the steps:
as §1

Test [6] has as its system PPARg:RXRa 30nM:10nM, anti-RXR (NR concentration 30 nM, RXRa partner concentration 10 nM). An outline of the steps:
as §1

The subject of test [7] is PPARg:RXRa 90nM:30nM, anti-RXR (NR concentration 90 nM, RXRa partner concentration 30 nM). The gist of the method:
as §1

Test [8] relates to PPARg:RXRa DBDmut IVT, anti-RXR (DBD mutation: RXRa K156A/R161A, NR concentration 270 nM, RXRa partner concentration 90 nM). An outline of the steps: as §1
Test [9] deals with PPARg:RXRa IVT, anti-PPARg (NR concentration 270 nM, RXRa partner concentration 90 nM). The gist of the method: as §1
Test [10] relates to PPARg DBDmut:RXRa IVT, anti-PPARg (DBD mutation: PPARg1 K132A/R137A, NR concentration 270 nM, RXRa partner concentration 90 nM). The gist of the method: as §1
Test [11] deals with PPARg DBDmut IVT, anti-PPARg (DBD mutation: PPARg1 K132A/R137A, NR concentration 270 nM). An outline of the steps:
as §1

Test [12] has as its system PPARg homodimer (NR concentration 180 nM). The gist of the method:
as §1

Test [13] relates to PXR:RXRa (NR concentration 270 nM, RXRa partner concentration 90 nM). The gist of the method: as §1
The subject of test [14] is PXR homodimer (NR concentration 270 nM). An outline of the steps: as §1
The test system of test [15] is RARa:RXR (NR concentration 270 nM, RXRa partner concentration 90 nM). The gist of the method:
as §1

The subject of test [16] is RARa homodimer (NR concentration 270 nM). An outline of the steps: as §1
The subject of test [17] is RARb:RXRa (NR concentration 270 nM, RXRa partner concentration 90 nM). The gist of the method: as §1
Test [18] deals with RARb homodimer (NR concentration 270 nM). The gist of the method: as §1
Test [19] relates to PPARa:RXRa (NR concentration 270 nM, RXRa partner concentration 90 nM). An outline of the steps: as §1
Test [20] relates to LXRa:RXRa (NR concentration 270 nM, RXRa partner concentration 90 nM). An outline of the steps: as §1

As to TAGCCTAGGTCATGGGCCAGTGTACCACGCGAAC, the PBM binding z-score is 4.82 in [1]; 0.0441 in test [2]; -0.0634 in test [3]; 4.13 in test [4]; 3.87 in test [5]; 1.39 in [6]. Besides, the PBM binding z-score in test [7] turned out to be 2.66; in test [8] it was 1.74; in test [9], 3.43; in test [10] it was 0.332; in [11], 0.203; in test [12], 1.42. In addition, the PBM binding z-score in test [13] was 1.6; in [14], -0.511; in [15], 2.86; in test [16], -0.252; in test [17] it was 4.01; in test [18] it was 3.09.
For the sequence ATATGTAGGTTATCTGGGGTCATTCAGACTAGGC, the PBM binding z-score in test [1] was determined as 6.16; in test [2], 8.86; in test [3] it was 2.41; in test [4], 6.31; in [5] it was 5.84; in [6], 3.28. In addition, the PBM binding z-score in [7] was determined as 5.32; in test [8], 7.21; in [9], 6.58; in test [10] it was 2.87; in test [11] it was 2.04; in test [12], 3.42. For the same sequence, the PBM binding z-score in test [14] was determined as 6.37; in [15], 5.95; in [16], 1.76; in [17], 3.16; in test [18], 3.97.
As for CCGAGGAGGTTACGAGGGGGCATTCAGTGCGAAT, the PBM binding z-score is 4.41 in test [1]; 1.63 in test [2]; 4.29 in [19]; 2.38 in test [4]; 3.52 in test [5]; 0.838 in [6]. The PBM binding z-score was 2.45 in test [7]; 1.54 in test [8]; 3.07 in test [9]; 1.6 in [12]; 6.25 in test [13]; 6.9 in [14]. For the same sequence, the PBM binding z-score in test [15] was 3.97; in [16], -0.256; in test [17], 2.89; in [18], 2.52.
For the sequence TAGCCTAGGTCGTTCAGGGGCCAGTATAGAAAGC, the PBM binding z-score was 0.616 in test [1]; -0.424 in test [2]; 0.206 in test [3]; -0.0601 in [4]; 0.17 in test [5]; -0.575 in [6]. The PBM binding z-score in test [7] is -0.218; in test [8], -0.258; in test [9], 0.847; in test [10], -0.279; in test [11], -0.473; in test [12], 0.19. Besides, the PBM binding z-score in test [13] is 0.589; in [14] it was -0.665; in test [15] it was 1.18; in test [16] it was -0.836; in [17], 1.63; in test [18], 1.63.
With GCTGCTAGGTCAACTGATGGCCAGCTAAAGCTCG, the PBM binding z-score was 2.54 in test [20]; -0.17 in test [2]; -0.174 in test [3]; 3.6 in test [19]; 2.45 in test [4]; 3.01 in test [5]. In addition, the PBM binding z-score in test [6] was 0.617; in [7], 2.13; in test [8], 4.28; in [9] it was 4.14; in test [10], -0.855; in test [11], -0.449. The PBM binding z-score in test [12] was 1.12; in [13], 1.1; in [14], -0.837; in test [15], 1.88; in [16], -0.722; in [17] it was 4.23. In addition, the PBM binding z-score in test [18] was 3.32.
As to CGTCCAAGGTTAAGGTCAGTGAAAGAGACTCGAA, the PBM binding z-score was 3.28 in [20]; 0.367 in [2]; -0.224 in test [3]; 3.78 in test [19]; 2.06 in [4]; 2.6 in test [5]. Also, the PBM binding z-score in test [6] was 0.541; in test [7], 1.49; in [8] it was 1.47; in test [9], 2.04; in test [10], -0.847; in test [11] it was -0.494. Besides, the PBM binding z-score in test [12] turned out to be 3.1; in test [13] it was 2.73; in test [14] it was 1.01; in [15], 3.56; in test [16], 0.781; in test [17], 4.16. The PBM binding z-score in [18] is 3.58.
Consider ATTTGTAGGTTACATCCGGGTCATTCAGGCTATG, for which the PBM binding z-score in [20] worked out at 5.11; in [2] it was 2.84; in test [3], 1.83; in test [19], 4.12; in [4], 4.22; in test [5], 4.28. In addition, the PBM binding z-score in [6] was 2.12; in test [7] it was 3.26; in [8] it was 6.92; in test [9], 6.29; in test [10], 3.31; in test [11], 2.1. For the same sequence, the PBM binding z-score is 3.38 in [12]; 4.12 in test [13]; 4.01 in test [14]; 4.19 in test [15]; 2.72 in [16]; 2.77 in test [17]. For the same sequence, the PBM binding z-score in [18] was 3.43.
As to CGTCAAAGTCCAAGGTAACGTAACAGAAAGCAGC, the PBM binding z-score in [20] is -0.0963; in test [2] it was 0.0661; in [3], -0.271; in test [19], 0.351; in [4], 0.688; in test [5], 0.296. In addition, the PBM binding z-score in test [6] is 0.129; in [7], 0.303; in test [8], 0.295; in [9], 0.33; in test [10], 0.185; in test [11] it was 0.896. In addition, the PBM binding z-score in test [12] was 0.652; in test [13], -0.079; in test [14], 0.233; in test [15], 0.165; in test [16], 0.428; in test [17], 1.52. This sequence also registered a PBM binding z-score in [18] of 0.655.
